Bioassay records as filed in PubChem BioAssay.
Spn DPM-DC inh = S. pneumoniae DPM-DC inhibition; purified DPM-DC, PK/LDH coupled NADH fluorescence; calls only at 10 µM; 65,000 compounds, 0.49% hits; AID 556;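 active = the 320 compounds with the highest percent inhibition in the single-dose primary screen, excluding strongly autofluorescent ones, cut at about 32% in these data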;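 note: kinetic rate of NADH fluorescence loss reporting ADP formed by the decarboxylase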
Fluor 339 460 = intrinsic fluorescence of library compounds, ex339/em460 – biochemical, MLSMR library, data from DPM-DC assay, artefact control, profiling panel; compound autofluorescence, ex339/em460 nm, NADH buffer; hits give high values; 1 = no-compound wells, NADH background; 65,000 compounds, 5.5% hits; AID 709; fluorescence fold increase at 10 µM;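 active = at 10 µM, mean starting fluorescence two-fold or more over control wells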;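 note: signal is the first read of a kinetic run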
NADH enzymes = inhibition of NAD/NADH coupling enzymes, library profiling | IC50, µM (doses to about 10 µM), inactives show top-dose inhibition | coupled PK/LDH NADH assays, four targets | 65,000 compounds, 0.02% hits;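 active = single-dose screening hits from any of four coupled enzyme assays that gave an IC50 when retested across doses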;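 note: the DPM-DC format reads NADH fluorescence rather than 340 nm absorbance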
Abs 340nm = compound absorbs light at 340 nm; compound absorbance at 340 nm, fold over control; fold change at 10 µM; 65,000 tested, under 10 active;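 active = at 10 µM dose, initial 340 nm absorbance at least 2 fold that of control wells; inactive = change under 2 fold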;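 note: initial absorbance extrapolated from kinetic A340 decline of NADH oxidation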
Spn PMK inh = S. pneumoniae PMK inhibition; purified PMK, PK/LDH-coupled NADH absorbance 340 nm; inhibition, % at 10 µM; 65,000 compounds, 0.49% hits; AID 539;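 active = top-ranked compounds by inhibition in the single 10 µM screen, taking a fixed number of the strongest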;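 note: 0% = full reaction with DMSO carrier and 100% = background rate without enzyme reaction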
MK inhibit = blocks S. pneumoniae mevalonate kinase. purified MK, PK/LDH-coupled NADH absorbance 340 nm. inhibition, % at 10 µM. 65,000 compounds, 0.48% hits;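 active = ranked among the strongest by inhibition in the single 10 µM screen, a fixed top-ranked set picked for dose follow-up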
The depositor's hits bear a star; i = inactive; . = not tested or not shown; + = active, no number; [ ] = remark or other dose. Most compounds without a hit are left out; they make up all but 6.8% or so of the library.

SMILES | Spn DPM-DC inh | Fluor 339 460 | NADH enzymes | Abs 340nm | Spn PMK inh | MK inhibit
CCN(CC)CCOC(=O)c1c(C)oc2ccc(OC)cc12 | i | 1.1 | 7% | 1 | 14 | 4
Cc1oc2cc(OCC(=O)O)ccc2c(=O)c1Oc1ccccc1 | i | 1.3 | 2% | 1.1 | 0 | 5
Cc1cccc(C)c1NC(=O)c1ccc(-n2cnnn2)cc1 | i | 1 | 6% | 1 | 18 | 0
CCOc1ccccc1-c1nc2c([nH]1)c(=O)n(C)c(=O)n2C | i | 2.9* | 8% | 1.1 | 9 | 0
Cn1c(Cn2c(=O)sc3ccccc32)nnc1SCc1ccccc1 | i | 1.1 | 7% | 1.1 | 13 | 8
Cc1ccc(C)c(/C(O)=C2\C(=O)C(=O)N(CCCN(C)C)C2c2cccnc2)c1 (centres undefined) | i | 1.1 | 7% | 1.1 | 17 | 3
O=C(NCc1ccco1)Nc1ccc(Br)cc1 | i | 1.1 | 8% | 1 | 14 | 7
CC1CCCN(CCCNC(=O)c2coc3nc4ccccc4nc23)C1 (centres undefined) | . | 4.9* | 13% | 1.1 | 15 | 10
COc1cc2nc(N(C)C)nc(N)c2cc1OC | . | 5* | 11% | 1.1 | 11 | 10
COc1cccc(OC)c1-c1nn2c(-c3cc(-c4ccccc4)n[nH]3)nnc2s1 | i | 1.4 | 46µM* | 1.1 | 26* | 39
CCC(C)N1CC23C=CC(O2)C(C(=O)OCc2ccccc2)C3C1=O (centres undefined) | i | 1.1 | 3% | 0.97 | 5 | 3
CCn1c(=O)c(C2=NS(=O)(=O)c3ccccc3N2)c(O)c2ccccc21 | i | 2.5* | 11% | 1.1 | 12 | 0
CCCc1cc(=O)oc2cc(Oc3ncccn3)ccc12 | i | 3.4* | 16% | 1.1 | 18 | 7
Cc1ccsc1C1C(C(=O)O)c2ccccc2C(=O)N1C (centres undefined) | + | 1.2 | 79% | 1 | 85* | 53*
Cn1c(C(=O)N2CCCC2)cc2c(=O)n(C)c3ccccc3c21 | i | 1.1 | 14% | 1 | 6 | 26
CCOC(=O)c1c(NC(=O)c2ccco2)sc(C(=O)N2CCCC2)c1C | i | 1.2 | 1% | 1.1 | 0 | 3
COCCNC(=O)c1ccc2c(=O)n(CCOC)c(=O)[nH]c2c1 | i | 1.5 | 5% | 1 | 0 | 7
COCC(=O)Nc1nc(-c2ccccc2)ns1 | i | 1.1 | 11% | 0.99 | 14 | 14
CC(C)=CCC(C)(C)CNC(=O)NC1CCCCC1 | i | 1 | 5% | 1 | 8 | 5
CC1Cc2ccccc2N1C(=O)c1cc2c(=O)n3ccccc3nc2n1C (centres undefined) | i | 1.7 | 2% | 1.1 | 7 | 0
O=C1CCCC2=C1C1(CCCCC1)N=C(Nc1nc3ccccc3s1)N2 | i | 2.3* | 7% | 1.1 | 7 | 14
COc1ccc(S(=O)(=O)c2c(N)n(Cc3ccco3)c3nc4ccccc4nc23)cc1 | . | 3.8* | 14% | 1.1 | 16 | 12
CC1=C(C(=O)OCCOc2ccccc2)C(c2ccc(C)o2)C2=C(CC(C)(C)CC2=O)N1 (centres undefined) | i | 1.2 | 6% | 1.1 | 3 | 6
CCN(CC)c1ccc(NC(=O)CN2CCN(c3ccccc3F)CC2)cc1 | i | 1.1 | 3% | 1 | 6 | 4
O=C(CCN1CCN(CCC(=O)c2ccccc2)CC1)c1ccccc1 | i | 1.1 | 5% | 1 | 11 | 5
SMILES | Spn DPM-DC inh | Fluor 339 460 | NADH enzymes | Abs 340nm | Spn PMK inh | MK inhibit
CC1=C(C(=O)NCCN2CCN(C)CC2)C2(CCC(C)CC2)OC1=O (centres undefined) | i | 1.2 | 1% | 1.1 | 0 | 4
CCOC(=O)c1cnc2c(C)cccc2c1NCc1ccco1 | i | 1.4 | 8% | 1.1 | 0 | 12
COc1ccc(F)cc1CN1CCN(c2cc(C)nc3c4c(C)cc(C)nc4nn23)CC1 | . | 3.9* | 4% | 1.1 | 6 | 1
Cc1ccc2c(C)nc(NC3=NCN(C(C)C)CN3)nc2c1 | i | 1.1 | 2% | 1 | 9 | 12
Cc1ccc(-c2nnn(CCC(=O)NC3CCCC3)n2)cc1 | i | 1.1 | 6% | 0.99 | 10 | 9
COc1ccc(C(=O)N2CCC(C(=O)Nc3ccc(OC)c(OC)c3)CC2)cc1 | i | 1.1 | 3% | 1 | 5 | 4
COc1ccc(-c2cn3cc(Cl)ccc3n2)cc1OC | . | 4.8* | 3% | 1.1 | 5 | 0
Cc1cc(N2C(=O)CCC2=O)n(-c2ccccc2)n1 | i | 1.1 | 7% | 1 | 5 | 8
CCCNC(=O)c1ccc(CNc2c(N3CCC(C(=O)OCC)CC3)c(=O)c2=O)cc1 | i | 1.1 | 9% | 1 | 18 | 9
O=C(CN1C(=O)C2CC=C(Cl)CC2C1=O)NCc1ccccc1 (centres undefined) | i | 0.89 | 5% | 1 | 0 | 10
C=CCNc1nc2c(c(=O)n(C)c(=O)n2C)n1CC(=C)C | i | 1.1 | 7% | 1.1 | 14 | 7
CCOC(=O)CC(=O)CSc1nc(-c2cccnc2)ccc1C#N | . | 2.1* | 2% | 1 | 5 | 1
CN(C(=O)c1ccncc1)c1nnc(-c2ccncc2)s1 | . | 3.6* | 8% | 0.98 | 9 | 7
O=C(C1CCCN(Cc2cccnc2)C1)N1CCCCC1 (centres undefined) | i | 1.1 | 17% | 1 | 5 | 45*
COc1ccc2nc3sc(C(=O)N4CCN(C)CC4)cc3cc2c1 | i | 2.7* | 7% | 1 | 15 | 0
Cn1c(/C=N/c2nc3ccccc3[nH]2)nc2ccccc21 | i | 1.2 | 6% | 1 | 5 | 7
COc1ccc2[nH]c(=O)c(CN(C(=O)COc3ccccc3)C(C)C)cc2c1 | i | 2.6* | 4% | 1.1 | 0 | 1
CC(=O)c1cccc(NC(=O)C2CCCC2)c1 | i | 1.1 | 3% | 1 | 0 | 10
CCOC(=O)c1[nH]c2ccc(F)cc2c1NC(=O)CN1CCN(C/C=C/c2ccccc2)CC1 | i | 2.6* | 8% | 1 | 11 | 9
CC(C)C1N=C2c3ccccc3N=C(SCC(=O)NCCc3ccc(S(N)(=O)=O)cc3)N2C1=O (centres undefined) | i | 2.4* | 7% | 1 | 8 | 10
O=c1c(-c2ccc(Br)cc2)coc2c(CN3CCOCC3)c(O)ccc12 | . | 3* | 4% | 1.1 | 7 | 1
CCCC1=C(C(=O)OCC)C(c2ccc(O)cc2)n2ncnc2N1 (centres undefined) | i | 1 | 4% | 1 | 0 | 8
Cc1cccn2c(=O)c3cc(C#N)c(=O)n(-c4c(C)n(C)n(-c5ccccc5)c4=O)c3nc12 | i | 1.1 | 4% | 1.1 | 5 | 6
CCOc1ccc(-c2nnc(-c3ccco3)o2)cc1OCC | . | 3.7* | 11% | 1 | 10 | 12
